KCNQ2 enhance = potentiators of rat KCNQ2 potassium channel. AID 2239, 2010. CHO-K1 KCNQ2, FluxOR thallium flux fluorescence; hits give high values. B-score at 10 µM. hit rate 0.54% among 310,000. Potassium voltage-gated channel subfamily KQT member 2 (Rattus norvegicus), O88943;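 active means fluorescence ratio B-score at least 3 SD of library B-scores, with initial fluorescence B-score within 3 of them, cut at about 5.3 in these data; same plate scores as AID 2156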;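 further: B-score of peak minus minimum over baseline fluorescence ratio after K+ and Tl+ stimulus; positive B-score means potentiation of KCNQ2 with more thallium influx and brighter signal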
Target sequence (O88943 whole entry, looked up): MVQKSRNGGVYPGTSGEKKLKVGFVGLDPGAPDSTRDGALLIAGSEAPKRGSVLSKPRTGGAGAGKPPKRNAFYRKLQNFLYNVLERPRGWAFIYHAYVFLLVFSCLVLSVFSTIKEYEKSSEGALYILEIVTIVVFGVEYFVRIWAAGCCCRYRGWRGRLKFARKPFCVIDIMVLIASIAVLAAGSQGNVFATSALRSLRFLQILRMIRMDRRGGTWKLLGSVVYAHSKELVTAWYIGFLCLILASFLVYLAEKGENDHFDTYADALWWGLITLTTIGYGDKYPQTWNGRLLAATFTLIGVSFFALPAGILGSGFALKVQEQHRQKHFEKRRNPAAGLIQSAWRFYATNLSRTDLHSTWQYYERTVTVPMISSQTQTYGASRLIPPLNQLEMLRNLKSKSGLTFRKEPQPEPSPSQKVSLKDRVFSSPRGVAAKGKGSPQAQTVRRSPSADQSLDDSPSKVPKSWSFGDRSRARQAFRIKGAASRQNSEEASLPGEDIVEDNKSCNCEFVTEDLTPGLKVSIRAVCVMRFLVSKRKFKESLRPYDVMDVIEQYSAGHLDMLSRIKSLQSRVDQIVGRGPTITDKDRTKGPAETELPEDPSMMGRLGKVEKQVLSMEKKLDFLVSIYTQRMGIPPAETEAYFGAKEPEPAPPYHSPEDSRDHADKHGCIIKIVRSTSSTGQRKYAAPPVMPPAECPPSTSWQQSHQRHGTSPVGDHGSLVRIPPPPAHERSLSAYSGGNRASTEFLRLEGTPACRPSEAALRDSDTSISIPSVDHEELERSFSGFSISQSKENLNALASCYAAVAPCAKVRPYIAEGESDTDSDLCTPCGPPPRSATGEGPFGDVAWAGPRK
KCNQ2 inh = rat KCNQ2 potassium channel inhibitors, primary screen, cell-based, CHO-K1, FluxOR thallium flux, B-score; Potassium voltage-gated channel subfamily KQT member 2 (Rattus norvegicus), O88943; 20 min; hits give low values; B-score at 10 µM; hit rate 1.1% among 310,000; AID 2156, 2009;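 active means fluorescence ratio B-score at most minus 3 library SDs, with starting brightness B-score within 2 library SDs, cut at about -5.5 in these data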
Each line names hits and unclear results; the compound was inactive in the other large screens. The list is not random: actives were taken first. Their share in the collection is about 1.6%.

Cc1cccc(N(CC(=O)Nc2ccccc2-c2ccccc2)S(=O)(=O)c2ccccc2)c1C	none (no result: KCNQ2 enhance)
Cc1cccc(NC(=O)c2sc(Cl)nc2C)c1C	none
O=C(O)c1ccccc1-n1c2ccccc2c2ccccc21	none (no result: KCNQ2 enhance)
CCc1cc(/C(Cc2ccccn2)=N\O)c(O)cc1O	none (no result: KCNQ2 enhance)
Cc1sc2ncnc(N3CCN(Cc4ccccc4)CC3)c2c1-c1ccc(F)cc1	none
CCOc1ccc2ccccc2c1CNc1nnnn1C	KCNQ2 inh -6.01
COc1cccc(NC(=O)CN(C)C(=O)c2cc(-c3ccco3)nc3ccccc23)c1	none (no result: KCNQ2 enhance)
Cn1c(SCC(=O)Nc2ncc(C(F)(F)F)cc2Cl)nnc1-c1ccc(Cl)cc1	none
CC(C)N=c1cc2n(-c3ccc(Cl)cc3)c3ccccc3nc-2cc1Nc1ccc(Cl)cc1	KCNQ2 inh -8
CC(C)c1ccc(OCc2ccc(C(=O)N3CCN(c4ccccn4)CC3)cc2)cc1	KCNQ2 inh -7.5
Cc1cccc(OCCOC(=O)c2c(-c3ccccc3)noc2C)c1	none (no result: KCNQ2 enhance)
CC(NC(=O)c1cc([N+](=O)[O-])cc([N+](=O)[O-])c1)C1CC2CCC1C2 (centres undefined)	none
COc1ccc2c(C)cc(SCC#N)nc2c1	none (no result: KCNQ2 enhance)
COc1ccc(-c2csc3ncnc(N4CCN(c5ccccc5[N+](=O)[O-])CC4)c23)cc1	none
Cc1cc(C)nc(N=Nc2c(O)n(Cc3ccc(Cl)cc3)c3ccccc23)n1	KCNQ2 inh -5.94
Cn1cc(/C=C(\NC(=O)c2ccccc2Cl)C(=O)N2CCOCC2)c2ccccc21	KCNQ2 inh -7
CCOC(=O)c1ccc(CC(=O)c2ccc(O)cc2O)o1	none (no result: KCNQ2 enhance)
C=CC[C@H]1CC(C)=C[C@H](CC=C)N1C(=O)c1cc(COc2ccccc2SC)on1	KCNQ2 inh -5.6
CC(=O)c1ccc(NC(=S)N2CCCC(CO)C2)cc1 (centres undefined)	KCNQ2 enhance 13
CC1(C2CC2)NC(=O)N(CC(=O)Nc2ccccc2-c2ccccc2)C1=O (centres undefined)	none (no result: KCNQ2 enhance)
C=CCN1C(=O)/C(=C2/Sc3ccc(OC)cc3N2C)SC1=Nc1cccc(O)c1	none
CCc1ccccc1Nc1nc(N)nc(COC(=O)c2cccn2C)n1	none
CC(C)(C)OC(=O)NCCc1nnc(SCc2c(Cl)cccc2Cl)o1	none (no result: KCNQ2 enhance)
Cc1cc(C)c2cc(C(c3nnnn3C3CCCC3)N3CCOCC3)c(=O)[nH]c2c1 (centres undefined)	KCNQ2 inh -6
CCN(CC)CCNC(=O)c1cc(Nc2ccc(OC)c(OC)c2)nc2ccccc12	none
Cc1nn2c(SCC(=O)c3cccs3)cc(C(C)(C)C)nc2c1-c1ccccc1	KCNQ2 enhance 19.6
CC(C)NC(=O)/C(=C/c1cn(-c2ccccc2)nc1-c1cccc([N+](=O)[O-])c1)NC(=O)c1ccccc1	none
O=[N+]([O-])c1ccc(Oc2ccc(S(=O)(=O)Nc3ccccc3)cc2)cc1	none
Cc1cc(C)c(S(=O)(=O)Nc2cc(C)on2)c(C)c1	none (no result: KCNQ2 enhance)
COc1ccc(S(=O)(=O)N2c3cc(C)ccc3OCC2C(C)(C)C)cc1 (centres undefined)	KCNQ2 inh -5.5
CCSc1nc2sc3c(c2c(=O)n1-c1ccccc1)CCN(C(C)C)C3	none
O=S(=O)(c1ccc(Cl)cc1)N1CCCC1c1nc(-c2cccc(Cl)c2)no1 (centres undefined)	KCNQ2 inh -5.9
CC(=O)c1cccc(CN2CCC(C(=O)Nc3ccc(-c4cccc(C)c4)cc3)CC2)c1	none
S=c1[nH]cnc2scc(-c3ccccc3)c12	KCNQ2 enhance 10.5
CC(Oc1ccccc1)C(=O)N1CCN=C1SCc1ccccc1F (centres undefined)	none (no result: KCNQ2 enhance)
O=C(Nc1c(S(=O)(=O)c2ccc(Cl)cc2)csc1Br)c1ccccc1Cl	none (no result: KCNQ2 enhance)
COC(=O)c1cn(C(=O)c2cc(OC)cc(OC)c2)c2ccccc12	KCNQ2 inh -6.34
CC(NC(=O)/C(C#N)=C/c1ccco1)c1ccccc1 (centres undefined)	none (no result: KCNQ2 enhance)
O=S(=O)(NCC1CCCN(Cc2ccccc2O)C1)c1cccc2cccnc12 (centres undefined)	none (no result: KCNQ2 enhance)
Cc1ccc(OCc2cc(C(=O)N3CCC(c4ccccc4Cl)C3)no2)cc1C (centres undefined)	none
COCCCN(C(=O)c1ccccc1)c1nc(-c2ccc(OC)cc2)cs1	KCNQ2 inh -5.9
CCN(CC)C(=O)c1cc2c(=O)n3ccccc3nc2s1	none
O=C(Nc1cccc(S(=O)(=O)N2CCCCCC2)c1)C1CCC1	none
Cc1sc(NC(=O)CN2CCOCC2)c(C#N)c1C	none
CC(C)[C@H](NC(=O)NC1CCCC1)C(=O)O	none
CCOC(=O)c1nn(C23CC4CC(CC(C4)C2)C3)c2c1C(=O)N(c1ccc(C)cc1)C2=O	KCNQ2 inh -6.8
Cc1ccc(C(=O)N(CCc2ccccc2)Cc2ccccc2)cc1S(=O)(=O)N1CCCCC1	KCNQ2 inh -8.06
CCOc1ccc(N2CC(NC(=O)c3ccc4ccccc4c3)CC2=O)cc1 (centres undefined)	none
CCc1occc(=O)c1Oc1cc(NN2CCCCC2)c([N+](=O)[O-])cc1[N+](=O)[O-]	none
O=C1CSC(c2ccccc2F)N1CCN1CCCCC1 (centres undefined)	none
CCCCCCCCC(=O)O	none
CN1c2ccccc2C(C)(C)C12C=Cc1cc(O)ccc1O2 (centres undefined)	KCNQ2 inh -7.1
Cc1ccc(S(=O)(=O)Oc2ccc(/C=C3/N=C(c4ccccc4)OC3=O)cc2)cc1	KCNQ2 inh -7.4
O=C(COC(=O)c1ccc(Sc2ccccc2)c([N+](=O)[O-])c1)NC1CCCc2ccccc21 (centres undefined)	KCNQ2 inh -6.94
C=CCn1c(SCC(=O)NCc2ccccc2)nnc1-c1ccccc1O	none (no result: KCNQ2 enhance)
COc1ccc2o/c(=N\O)c(C(=O)Nc3ccc(C)cc3)cc2c1	KCNQ2 inh -10
Cc1ccc(C(C#N)c2ccc(C(=O)c3ccc(F)cc3)cc2)cc1 (centres undefined)	KCNQ2 inh -6.4
CCCC(=O)N(C1CC(C)C(C#N)(C#N)C1(C#N)C#N)N(C)C (centres undefined)	KCNQ2 enhance 11.2
CC(=O)C(Cc1ccccc1)(Cc1ccccc1)C(C)=O	none
Cc1cc(C)c(NC(=O)CCCC(=O)O)c(Cl)c1	none (no result: KCNQ2 enhance)
c1ccc(-c2nc3ccccc3[nH]2)cc1	none
O=C1N=C(N2CCOCC2)S/C1=C\c1cccs1	KCNQ2 enhance 8.8
CCOc1ccc2oc(C(=O)N(CC)CC(=O)Nc3c(F)cccc3F)c(C)c2c1	none (no result: KCNQ2 enhance)
CCC1CCCCN1C(=S)NC(=O)c1cccs1 (centres undefined)	none
Cc1ccc(SC[C@H](C)CN2CC[C@H](NC(=O)OCc3ccccc3)CCC2=O)cc1	none (no result: KCNQ2 enhance)
C=CCn1c(COc2ccccc2)nnc1SCC(=O)N/N=C/c1ccc(C)cc1	none (no result: KCNQ2 enhance)
O=C(NCc1ccccn1)c1ccc(OC2CCN(Cc3cccs3)CC2)cc1	none
COc1ccc(Cn2nnnc2C(C(C)C)N(Cc2ccco2)Cc2cccs2)cc1 (centres undefined)	none (no result: KCNQ2 enhance)
CCOC(=O)CC1C(=O)NCCN1c1nc2ccc(C)cn2c(=O)c1/C=C1\SC(=S)N(C(C)CC)C1=O (centres undefined)	KCNQ2 inh -7.7
COc1cccc(NC(=O)N2CCCC2C(=O)NC2CCCC2)c1 (centres undefined)	none
CC(c1cccs1)N(C(=O)Nc1ccccc1)C1CCCCC1 (centres undefined)	KCNQ2 inh -5.9
COc1ccc(NC(=O)Cc2ccccc2)cn1	none (no result: KCNQ2 enhance)
O=S(=O)(N/N=C/c1ccc(Cl)cc1)c1ccc(Cc2ncc(C(F)(F)F)cc2Cl)s1	KCNQ2 inh -6.15
NC(=O)c1nsc(C(=O)N(Cc2cccnc2)C(C(=O)NCc2ccc(F)cc2)c2ccc(F)cc2)c1N (centres undefined)	none
COc1ccc(S(=O)(=O)Nc2ccccc2C(=O)N2CCCCC2)cc1C	none (no result: KCNQ2 enhance)
CCOC(=O)C1C(C)=C(Nc2ccc(OC)cc2)C(=O)N1c1ccc(OC)cc1 (centres undefined)	none (no result: KCNQ2 enhance)
O=C(CCl)N(Cc1cc(=O)[nH]c2ccccc12)c1ccccc1	none (no result: KCNQ2 enhance)
